Results filed as inconclusive are left out. Activity calls are given as the source filed them. Calls follow the shape of the dose curve; as a rule, active = well fitted cell-killing curve with a large enough effect; inconclusive = small, poorly fitted or top-dose-only effect, or effect the other way; inactive = flat fitted curve, though single readings scatter.
Tests used:
Experiment in all cases: Primary qHTS to identify gynecologic anti-cancer compounds using libraries of approved drugs and bioactive compounds (AID 1345084); also: nearly all actives have a fitted effect of over 55% in size
C33A = details: Gynecologic cancer cell panel viability, ATPlite luminescence, 48 h; series mostly up to 57.5 µM
How it was run: (§1)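 Five-concentration response, 48 h; readout is ATP-driven luciferase luminescence.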

CAOV3 = details: Gynecologic cancer cell panel viability, ATPlite luminescence, 48 h; series mostly up to 57.5 µM
How it was run: as §1

CASKI = details: Gynecologic cancer cell panel viability, ATPlite luminescence, 48 h; series mostly up to 57.5 µM
How it was run: as §1

Es-2 = details: Gynecologic cancer cell panel viability, ATPlite luminescence, 48 h; series mostly up to 57.5 µM
How it was run: as §1

HeLa = details: Gynecologic cancer cell panel viability, ATPlite luminescence, 48 h; series mostly up to 57.5 µM
How it was run: as §1

Hek293T = details: Gynecologic cancer cell panel viability, ATPlite luminescence, 48 h, control line for the selectivity index; series mostly up to 57.5 µM
How it was run: as §1

JEG-3 = details: Gynecologic cancer cell panel viability, ATPlite luminescence, 48 h; series mostly up to 57.5 µM
How it was run: as §1

OV90 = details: Gynecologic cancer cell panel viability, ATPlite luminescence, 48 h; series mostly up to 57.5 µM
How it was run: as §1

PA-1 = details: Gynecologic cancer cell panel viability, ATPlite luminescence, 48 h; series mostly up to 57.5 µM
How it was run: as §1

SKOV3 = details: Gynecologic cancer cell panel viability, ATPlite luminescence, 48 h; series mostly up to 57.5 µM
How it was run: as §1

Tov-21-G = details: Gynecologic cancer cell panel viability, ATPlite luminescence, 48 h; series mostly up to 57.5 µM
How it was run: as §1

Tov112D = details: Gynecologic cancer cell panel viability, ATPlite luminescence, 48 h; series mostly up to 57.5 µM
How it was run: as §1
% is scaled to controls: 0 for no effect and ±100 for the full control effect.

C/C=C/C=C/C=C/C(=O)O[C@@H]1[C@@H](OC)C2=C(C(=O)N(C(C)C(=O)O)C2)[C@@]2(C)CCCC(C)(C)[C@H]12 (stereo not given in full)
inactive: Potency (C33A) | Potency (CAOV3) | Potency (CASKI) | Potency (Es-2) | Potency (HeLa) | Potency (Hek293T) | Potency (JEG-3) | Potency (OV90) | Potency (PA-1) | Potency (SKOV3) | Potency (Tov-21-G) | Potency (Tov112D)

COc1c(C)c2c(c(O)c1C/C=C(\C)CC/C=C(\C)CCC(=O)O)C(=O)OC2
inactive: Potency (C33A) | Potency (CAOV3) | Potency (CASKI) | Potency (Es-2) | Potency (HeLa) | Potency (Hek293T) | Potency (JEG-3) | Potency (OV90) | Potency (PA-1) | Potency (SKOV3) | Potency (Tov-21-G) | Potency (Tov112D)

Cn1ccnc1CCOC(c1cc2nccc(C(=O)O)c2[nH]1)c1ccccc1Cl (stereo not given)
inactive: Potency (C33A) | Potency (CAOV3) | Potency (CASKI) | Potency (Es-2) | Potency (HeLa) | Potency (Hek293T) | Potency (JEG-3) | Potency (OV90) | Potency (PA-1) | Potency (SKOV3) | Potency (Tov-21-G) | Potency (Tov112D)

COc1cc2c(cc1O)C1(OC)Cc3ccc4c(c3C1N(C)CC2)OCO4 (stereo not given)
inactive: Potency (C33A) | Potency (CAOV3) | Potency (CASKI) | Potency (Es-2) | Potency (HeLa) | Potency (Hek293T) | Potency (JEG-3) | Potency (OV90) | Potency (PA-1) | Potency (SKOV3) | Potency (Tov-21-G) | Potency (Tov112D)

C=C1C2(CCC(=O)OC2(C)C)CC(OC(=O)/C(C)=C/C)C2(C)C13OC14C(=O)OC(C)(C(=O)C12C(=O)OC4C)C3OC(C)=O (stereo not given)
inactive: Potency (C33A) | Potency (CAOV3) | Potency (CASKI) | Potency (Es-2) | Potency (HeLa) | Potency (Hek293T) | Potency (JEG-3) | Potency (OV90) | Potency (PA-1) | Potency (SKOV3) | Potency (Tov-21-G) | Potency (Tov112D)

CC(C)[C@H]1CCC(CO)=C[C@@H]1/C=C(\CO)C(=O)O
inactive: Potency (C33A) | Potency (CAOV3) | Potency (CASKI) | Potency (Es-2) | Potency (HeLa) | Potency (Hek293T) | Potency (JEG-3) | Potency (OV90) | Potency (PA-1) | Potency (SKOV3) | Potency (Tov-21-G) | Potency (Tov112D)

CC(/C=C/C1(O)C2(C)COC1(C)CC(=O)C2)O[C@@H]1O[C@H](CO)[C@@H](O)[C@H](O)[C@H]1O (stereo not given in full)
inactive: Potency (C33A) | Potency (CAOV3) | Potency (CASKI) | Potency (Es-2) | Potency (HeLa) | Potency (Hek293T) | Potency (JEG-3) | Potency (OV90) | Potency (PA-1) | Potency (SKOV3) | Potency (Tov-21-G) | Potency (Tov112D)

CC1(C)CC2C(C1)C1(C)CCC13OC3(CO)C2O (stereo not given)
inactive: Potency (C33A) | Potency (CAOV3) | Potency (CASKI) | Potency (Es-2) | Potency (HeLa) | Potency (Hek293T) | Potency (JEG-3) | Potency (OV90) | Potency (PA-1) | Potency (SKOV3) | Potency (Tov-21-G) | Potency (Tov112D)

COC(=O)C1=CO[C@@H](O[C@@H]2O[C@H](COC(=O)/C=C/c3cc(OC)c(O)c(OC)c3)[C@@H](O)[C@H](O)[C@H]2O)[C@@H]2C(CO)=CC[C@H]12
inactive: Potency (C33A) | Potency (CAOV3) | Potency (CASKI) | Potency (Es-2) | Potency (HeLa) | Potency (Hek293T) | Potency (JEG-3) | Potency (OV90) | Potency (PA-1) | Potency (SKOV3) | Potency (Tov-21-G) | Potency (Tov112D)

CC[C@H](C)/C=C(C)/C=C/C(=O)Cc1cc(O)c(C)c(O)c1C=O
inactive: Potency (C33A) | Potency (CAOV3) | Potency (CASKI) | Potency (Es-2) | Potency (HeLa) | Potency (Hek293T) | Potency (JEG-3) | Potency (OV90) | Potency (PA-1) | Potency (SKOV3) | Potency (Tov-21-G) | Potency (Tov112D)

CC(C)CNC(=O)/C=C/CCCCc1ccc2c(c1)OCO2
inactive: Potency (C33A) | Potency (CAOV3) | Potency (CASKI) | Potency (Es-2) | Potency (HeLa) | Potency (Hek293T) | Potency (JEG-3) | Potency (OV90) | Potency (PA-1) | Potency (SKOV3) | Potency (Tov-21-G) | Potency (Tov112D)

O=C(OCC12OC1C=CC(OC(=O)c1ccccc1)C2O)c1ccccc1 (stereo not given)
inactive: Potency (C33A) | Potency (CAOV3) | Potency (CASKI) | Potency (Es-2) | Potency (HeLa) | Potency (Hek293T) | Potency (JEG-3) | Potency (OV90) | Potency (PA-1) | Potency (SKOV3) | Potency (Tov-21-G) | Potency (Tov112D)

N[C@H]1C[C@H]1c1ccc(-c2cccc(O)c2)cc1
inactive: Potency (C33A) | Potency (CAOV3) | Potency (CASKI) | Potency (Es-2) | Potency (HeLa) | Potency (Hek293T) | Potency (JEG-3) | Potency (OV90) | Potency (PA-1) | Potency (SKOV3) | Potency (Tov-21-G) | Potency (Tov112D)

CC(C)c1cc2c(c(O)c1O[C@@H]1O[C@H](CO)[C@@H](O)[C@H](O)[C@H]1O)CC1(O)CCC(O)C(C)(C)C1CC2 (stereo not given in full)
inactive: Potency (C33A) | Potency (CAOV3) | Potency (CASKI) | Potency (Es-2) | Potency (HeLa) | Potency (Hek293T) | Potency (JEG-3) | Potency (OV90) | Potency (PA-1) | Potency (SKOV3) | Potency (Tov-21-G) | Potency (Tov112D)

CC1OC(OC2C(CO)OC(OCC3OC(OC(=O)C45CCC(C)(C)CC4C4=CCC6C7(C)CCC(OC8OC(C(=O)O)C(O)C(OC9OC(CO)C(O)C(O)C9O)C8O)C(C)(C)C7CCC6(C)C4(C)CC5)C(O)C(O)C3O)C(O)C2O)C(O)C(O)C1O (stereo not given)
inactive: activity change, negative = cytotoxicity (C33A) 4.48% [at 6.55 µM] | activity change, negative = cytotoxicity (CAOV3) -1.08% [at 6.55 µM] | activity change, negative = cytotoxicity (CASKI) 0.241% [at 6.55 µM] | activity change, negative = cytotoxicity (Es-2) 5.55% [at 6.55 µM] | activity change, negative = cytotoxicity (HeLa) -1.58% [at 6.55 µM] | activity change, negative = cytotoxicity (Hek293T) 6.6% [at 6.55 µM] | activity change, negative = cytotoxicity (JEG-3) 9.3% [at 6.55 µM] | activity change, negative = cytotoxicity (OV90) 0.685% [at 6.55 µM] | activity change, negative = cytotoxicity (PA-1) 14.3% [at 6.55 µM] | activity change, negative = cytotoxicity (SKOV3) 21% [at 6.55 µM] | activity change, negative = cytotoxicity (Tov-21-G) 0.671% [at 6.55 µM] | activity change, negative = cytotoxicity (Tov112D) 0.769% [at 6.55 µM]

Source: PubChem BioAssay (NCATS)
